Screens from PubChem.
MITF primary – MITF inhibitors, primary screen, biochemical, AlphaScreen, human. AlphaScreen MITF homodimerization, bead proximity signal. Microphthalmia-associated transcription factor (Homo sapiens), O75030. hit rate 0.91% among 650,000. inhibition, % at 2.6 µM; in the data active = inhibition above about 50%
Target sequence (O75030 whole entry, looked up): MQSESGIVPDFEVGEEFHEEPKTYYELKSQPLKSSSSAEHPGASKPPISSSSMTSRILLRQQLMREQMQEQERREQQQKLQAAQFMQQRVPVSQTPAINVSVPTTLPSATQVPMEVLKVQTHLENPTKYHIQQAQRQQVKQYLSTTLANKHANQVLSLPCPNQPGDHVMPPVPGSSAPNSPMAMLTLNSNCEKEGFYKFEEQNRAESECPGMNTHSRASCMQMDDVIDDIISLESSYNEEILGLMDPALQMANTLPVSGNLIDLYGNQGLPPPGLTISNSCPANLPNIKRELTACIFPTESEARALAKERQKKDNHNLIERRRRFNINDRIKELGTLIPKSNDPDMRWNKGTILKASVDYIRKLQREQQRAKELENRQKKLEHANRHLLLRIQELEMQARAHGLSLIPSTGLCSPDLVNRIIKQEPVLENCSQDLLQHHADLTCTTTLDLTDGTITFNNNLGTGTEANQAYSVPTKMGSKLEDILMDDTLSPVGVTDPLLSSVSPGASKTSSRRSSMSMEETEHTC
GPR151 ag – activators of human GPR151, primary screen, cell-based, PathHunter beta-arrestin, luminescence; PathHunter beta-arrestin GPR151 cells; activation, % at 11.2 µM; hit rate 1% among 650,000; AID 1508602, 2020; in the data active = activation above about 4.9%
FBW7 activator – FBW7 E3 ligase activators, primary screen, biochemical, AlphaScreen, human; F-box/WD repeat-containing protein 7 (Homo sapiens), Q969H0; normalized activity (activation), % at 26.1 µM; AID 1259310, 2017; hit rate 0.13% among 650,000; AlphaScreen FBW7–phospho-cyclin E peptide binding, activator screen; in the data active = normalized activity above about 1.9%;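 also: purified mutant Fbw7 with reduced substrate affinity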
TEAD-YAP inh – TEAD-YAP interaction inhibition, primary screen, TEAD-YAP interaction inhibitor project, luminescence, HEK-TIYL cells; TEAD-Gal4/YAP UAS-luciferase luminescence; inhibition, % at 9.12 µM; hit rate 1.4% among 640,000; AID 1259422, 2018; in the data active = inhibition above about 32%
Large screens that a line does not name were inactive. Sampled rows, rich in hits. Any-hit rate of the full collection: about 3.5%.

Clc1cccc(-c2cnn3c(N4CCOCC4)ccnc23)c1	TEAD-YAP inh 77
Cc1ccc(/C=C/C(=O)Nc2nn[nH]n2)o1	none
CCOc1c(Br)cc(/C=C2\C(=O)ON=C2C)cc1OC	MITF primary 78
CCc1ccccc1NC(=O)CN(C)C(=O)COC(=O)c1ccc(Cl)cc1O	none
CCn1nc(-c2ccc(OC)cc2)nc2c(=O)n(C)c(=O)nc1-2	TEAD-YAP inh 96
O=C(c1ccc(F)c(F)c1)N1CCC(c2cccnc2)CC1	none
C/C(NCCO)=C1/C(=O)C(=O)N(CCO)C1c1ccc(Br)cc1 (stereo not given)	none
Cc1cc(C)n(-c2cc(NCCNC(=O)Nc3cccc(F)c3C)ncn2)n1	none
O=C(Nc1cccc(Cl)c1Cl)N[C@H]1C[C@H]2C(=O)N[C@H](CO)C(=O)N2C1	none
CCCOc1ccc(N2CCN(C(=O)COc3ccc(F)cc3)CC2)nn1	FBW7 activator 3.3
COc1ccc(C(=O)COC(=O)c2ccccc2NC(=O)c2cccc([N+](=O)[O-])c2)cc1	none
COc1ccc(-c2nc3ncnc(NCCN(C(C)C)C(C)C)c3[nH]2)cn1	none
O=C(NCc1ccco1)C1CC(=O)N(c2ccc(F)cc2)C1 (stereo not given)	none
Cc1cccc(NC(=O)C2CCCN2C(=O)OCc2ccccc2)c1 (stereo not given)	none
CCN1CCN(C(c2cccs2)c2ccc3cccnc3c2O)CC1 (stereo not given)	TEAD-YAP inh 88
CNC(=O)/C(C#N)=C/c1c(Oc2cccc(C)c2C)nc2c(C)cccn2c1=O	TEAD-YAP inh 34.9
COc1cccc(C(=O)N2CC(=O)Nc3ccccc32)c1	TEAD-YAP inh 42.3
Nc1ccc(C(=O)N/N=C2\CCCc3ccccc32)cc1	none
COC(=O)c1ccc2c(=O)n(Cc3ccc(C(=O)NC4CCCC4)cc3)c(=S)[nH]c2c1	none
CCC(=O)Nc1c(C)nn(-c2ccc(C)c(C)c2)c1C	none
O=C(Oc1cccc(-c2cnc3ccccc3n2)c1)c1ccco1	TEAD-YAP inh 43
Cc1cc(C)n(-c2cc(N/N=C/c3ccc(O)cc3O)ncn2)n1	TEAD-YAP inh 85
CCCC(=O)NC(c1cccs1)c1ccc2cccnc2c1O (stereo not given)	TEAD-YAP inh 86.3
Cn1c(SCC(=O)Nc2ccc(Cl)cc2)nnc1-c1cccs1	none
O=C(Nc1ccc2c(c1)CCC2)c1ccc2c(c1)OCO2	TEAD-YAP inh 59
Cc1ccccc1Oc1nc2c(C)cccn2c(=O)c1/C=C(\C#N)C(=O)NCC1CCCO1 (stereo not given)	TEAD-YAP inh 33.5
COc1ccccc1CNc1nc2ccccc2n1CCN1CCOCC1	none
O=C(Nc1cc(Cl)ccc1Oc1ccc2ccccc2c1Cl)c1cc(Br)cc(Br)c1O	none
Cn1c(-c2ccccc2)cnc1NC(=O)c1ccccc1	TEAD-YAP inh 57
CC1(Cc2cccc(C#N)c2)C(=O)Nc2ccc(-c3cccnc3)cc21 (stereo not given)	TEAD-YAP inh 45
NC(=O)c1ncccc1Nc1ccnc(Nc2ccc(N3CCOCC3)cc2)c1	TEAD-YAP inh 48.8
CN(C)c1ccc(C(=C2C=CC(=[N+](C)C)C=C2)c2ccc(N(C)C)cc2)cc1	MITF primary 92, TEAD-YAP inh 89
COc1cccc(-c2nc(C3CCCN3C(=O)CC(C)CC(=O)O)n3ccccc23)c1 (stereo not given)	none
CC(=O)Nc1ccc2nc(SCC(=O)NCc3ccccc3)sc2c1	TEAD-YAP inh 38
COC(=O)c1ccc(NC(=O)CSc2ccc3ccccc3n2)cc1	none
CCN1CCc2c(sc(NC(=O)c3ccc(S(=O)(=O)N(CC)CC)cc3)c2-c2nc3ccccc3s2)C1	none
COc1ccc2nc(NC(=O)c3sc4nc(C)cc(C)c4c3N)sc2c1	TEAD-YAP inh 35
FC(F)(F)c1ccc(Nc2nc(NC3CC3)c3ncn(-c4ccccc4)c3n2)cc1	none
COc1ccc(CN2CCNC(=O)C2CC(=O)N(C)C2CCN(C)CC2)cc1OC (stereo not given)	none
Cc1cc(C=C2C(=O)c3ccccc3C2=O)c(C)n1-c1ccc(S(N)(=O)=O)cc1	none
O=[N+]([O-])c1ccc(N2CCN(Cc3ccoc3)CC2)cc1	none
O=C(NCc1cccnc1)/C(=C/c1ccc(-c2ccc(Br)cc2)o1)S(=O)(=O)c1ccccc1	TEAD-YAP inh 35
O=C(Nc1nc(-c2cc(Cl)sc2Cl)cs1)c1ccc([N+](=O)[O-])s1	TEAD-YAP inh 66.9
CC(=O)N1CCc2c(sc(NC(=O)Cc3cccc4ccccc34)c2C#N)C1	TEAD-YAP inh 54
COC(=O)c1ccc(NC(=O)c2cc([N+](=O)[O-])ccc2Br)cc1	TEAD-YAP inh 32.8
CCOC(=O)CCCSc1nc(N)c2c3c(sc2n1)CCCC3	TEAD-YAP inh 87.8
O=C(COC(=O)c1ccc([N+](=O)[O-])o1)Nc1cccc(C(F)(F)F)c1	none
Cc1ccc(S(=O)(=O)NCc2ccccc2)cc1	none (no result: TEAD-YAP inh)
CCOc1ccc(N(CC(N)=O)S(C)(=O)=O)cc1	none
CN(CCO)C1CCc2c(sc3ncn(CC4CCCCC4)c(=O)c23)C1 (stereo not given)	TEAD-YAP inh 49.2
CCN(CC)c1ccc(/C=C2/C(=O)N(c3ccccc3)N=C2C)cc1	MITF primary 68
CN1/C(=C/c2cc[n+](C)cc2)Sc2ccccc21	none
COc1cccc(Nc2cc(N3CCCCC3)c3noc4c3c2C(=O)c2ccccc2-4)c1	none
O=C(N/C(=C/c1ccccc1O)C(=O)N1CCCCC1)c1ccccc1	TEAD-YAP inh 74.0
O=C1OC(Nc2nc3ccccc3s2)c2ccccc21 (stereo not given)	FBW7 activator 2.0
COc1cncc(-c2cnc3c(Nc4cc(OC)c(OC)c(OC)c4)nccn23)c1	TEAD-YAP inh 57
O=C(NCc1cccc(C(F)(F)F)c1)c1cccc(N2CCC(N3CCOCC3)CC2)n1	TEAD-YAP inh 35.8
CN(C)c1ccc(-c2nc3ccccc3c(=O)[nH]2)cc1	TEAD-YAP inh 72
COc1ccc(/C=C/c2cc(C(=O)O)c3ccccc3n2)cc1	TEAD-YAP inh 60
Cc1nc(N)[nH]c(=O)c1CC(=O)NCc1ccc(F)cc1	none
CCCCOc1cccc(C(=O)Nc2ccc3c(c2)OCCO3)c1	none
CCCOC(=O)C1=C(C)NC(=O)NC1c1ccc(OCCC)cc1 (stereo not given)	TEAD-YAP inh 43.4
CCNc1nc(NCC)n2c(SCC(=O)Nc3ccc(C)cc3C)nnc2n1	none
O=C(NCCN1CCOCC1)c1ccc2nc(N3CCC(N4CCOCC4)CC3)sc2c1	none
Cc1nnc(SCc2ccc([N+](=O)[O-])cc2)c2cc3occc3n12	none
c1ccc(-n2cnc3c(NC4CC4)nc(Nc4ccccn4)nc32)cc1	TEAD-YAP inh 47
CCn1nnc2c(Nc3cccc(C)c3)ncnc21	none
C=CCc1cc(OC)ccc1OCCN1CCCCC1	none
O=C(CSc1nnc(-c2cccnc2)s1)Nc1ccnc2ccccc12	TEAD-YAP inh 47.8
CN(C)c1ccc(N2C(=O)CSC2=S)cc1	MITF primary 54
